In PubChem BioAssay AID1159580 (chemical genetic matrix, 2015):
“And” between values parts separate entries of the source, which are not always exact repeats. Equal entries are not always repeated. In all, about 5,500 compounds went through this assay and about 2,000 (36%) were called active. Roughly 18% stayed inconclusive and do not appear here. No stated cut-off is given here; in the data, active means normalized growth mostly below about 0.91 (no sharp cut-off); inconclusive means no clear call, values can overlap the other calls; inactive means mostly above about 0.92. The list shows a part of the results.

Test: chemical genetic growth profiling, strain panel (AID 1159580);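 further: tested at 20 µM; growth read once vehicle control cultures reached saturation at 30 °C; 1 = growth at the plate median or of vehicle wells; lower values mean less growth of the strain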
Settings: S. cerevisiae deletion strains, growth OD

Measured: normalized growth

CN1CCc2cc3c(cc2C1O)OCO3 (centres undefined)
inactive: locus YAL021C, strain ccr4, hits give low values 1.03 | locus YAL026C, strain drs2, hits give low values 0.986 | locus YAL030W, strain snc1, hits give low values 0.993 | locus YBL061C, strain skt5, hits give low values 0.984 | locus YBR009C, strain hhf1, hits give low values 1.01 | locus YBR021W, strain FUR4, hits give low values 1.08 | locus YBR023C, strain chs3, hits give low values 1.01 | locus YBR171W, strain sec66, hits give low values 0.978 | locus YBR229C, strain ROT2, hits give low values 0.954 | locus YBR231C, strain swc5, hits give low values 0.954 | locus YBR279W, strain paf1, hits give low values 1 | locus YCL011C, strain gbp2, hits give low values 1.01 | locus YCL016C, strain dcc1, hits give low values 1.01 | locus YCL029C, strain bik1, hits give low values 0.982 | locus YCL061C, strain MRC1, hits give low values 1 | locus YCL069W, strain vba3, hits give low values 0.988 | locus YCR088W, strain abp1, hits give low values 0.988 | locus YDL005C, strain med2, hits give low values 0.992 | locus YDL035C, strain GPR1, hits give low values 0.993 | locus YDL040C, strain nat1, hits give low values 0.995 | locus YDL074C, strain BRE1, hits give low values 1.03 | locus YDL101C, strain DUN1, hits give low values 0.977 | locus YDL185W, strain tfp1, hits give low values 0.969 | locus YDL192W, strain arf1, hits give low values 0.998 | locus YDR001C, strain nth1, hits give low values 0.994 | locus YDR069C, strain doa4, hits give low values 0.969 | locus YDR101C, strain arx1, hits give low values 1.02 | locus YDR137W, strain rgp1, hits give low values 0.981 | locus YDR150W, strain NUM1, hits give low values 0.987 | locus YDR159W, strain sac3, hits give low values 0.946 | locus YDR162C, strain NBP2, hits give low values 0.943 | locus YDR195W, strain ref2 0.934 | locus YDR297W, strain sur2, hits give low values 1.01 | locus YDR318W, strain mcm21, hits give low values 0.978 | locus YDR334W, strain swr1, hits give low values 0.993 | locus YDR335W, strain msn5, hits give low values 1.01 | locus YDR388W, hits give low values 0.956 | locus YDR392W, strain spt3, hits give low values 0.926 | locus YDR502C, strain sam2, hits give low values 0.973 | locus YEL003W, strain gim4, hits give low values 0.966 | locus YEL037C, strain rad23, hits give low values 1 | locus YEL061C, strain CIN8 (second series), hits give low values 0.987 | locus YEL061C, strain CIN8, hits give low values 0.99 | locus YER015W, strain faa2, hits give low values 0.996 | locus YER016W, strain bim1, hits give low values 0.986 | locus YER110C, hits give low values 0.977 | locus YER111C, strain swi4, hits give low values 0.992 | locus YER155C, strain BEM2 (second series), hits give low values 0.962 | locus YER155C, strain BEM2, hits give low values 0.984 | locus YER167W, strain BCK2, hits give low values 0.986 | locus YFR010W, strain ubp6, hits give low values 0.979 | locus YGL078C, strain dbp3, hits give low values 0.995 | locus YGL086W, strain mad1, hits give low values 1.05 | locus YGL167C, strain pmr1, hits give low values 0.989 | locus YGL173C, strain kem1, hits give low values 0.994 | locus YGL227W, strain vid30, hits give low values 0.986 | locus YGL240W, strain doc1, hits give low values 0.957 | locus YGL248W, strain PDE1, hits give low values 0.974 | locus YGL253W, strain hxk2, hits give low values 0.988 | locus YGR135W, strain pre9, hits give low values 0.966 | locus YGR252W, strain gcn5, hits give low values 0.95 | locus YHR013C, strain ard1, hits give low values 0.995 | locus YHR027C, strain rpn1, hits give low values 0.991 | locus YHR030C, strain SLT2, hits give low values 0.992 and 1.09 | locus YHR079C, strain IRE1 (second series), hits give low values 0.978 | locus YHR079C, strain IRE1, hits give low values 1.1 | locus YHR094C, strain hxt1, hits give low values 0.968 | locus YHR129C, strain ARP1, hits give low values 0.99 | locus YHR142W, strain chs7, hits give low values 1.01 | locus YHR200W, strain rpn10, hits give low values 0.964 | locus YIL066C, strain RNR3, hits give low values 0.989 | locus YIL073C, strain SPO22, hits give low values 0.988 | locus YIL125W, strain kgd1, hits give low values 0.988 | locus YIR030C, strain dcg1, hits give low values 0.977 | locus YJL092W, strain hpr5, hits give low values 1 | locus YJL095W, strain BCK1 (second series), hits give low values 1.01 | locus YJL095W, strain BCK1, hits give low values 0.953 and 1.06 | locus YJL115W, strain asf1, hits give low values 0.994 | locus YJL129C, strain trk1, hits give low values 0.979 | locus YJL134W, strain LCB3, hits give low values 0.989 | locus YJL154C, strain vps35, hits give low values 0.989 | locus YJL164C, strain tpk1, hits give low values 1 | locus YJL166W, strain qcr8, hits give low values 0.98 | locus YJL168C, strain set2, hits give low values 0.989 | locus YJL187C, strain SWE1 (second series), hits give low values 0.974 | locus YJL187C, strain SWE1, hits give low values 0.995 | locus YJR043C, strain POL32, hits give low values 0.975 | locus YJR066W, strain TOR1, hits give low values 0.999 | locus YJR075W, strain HOC1, hits give low values 0.976 | locus YKL009W, strain mrt4, hits give low values 0.964 | locus YKL068W, hits give low values 0.989 | locus YKL085W, strain MDH1 (second series), hits give low values 0.974 | locus YKL085W, strain MDH1, hits give low values 0.974 | locus YKL160W, strain elf1, hits give low values 0.996 | locus YKR001C, strain vps1, hits give low values 0.998 | locus YKR026C, strain gcn3, hits give low values 0.978 | locus YKR091W, strain srl3, hits give low values 0.992 | locus YLL001W, strain dnm1, hits give low values 0.983 | locus YLL026W, hits give low values 0.998 | locus YLL041C, strain sdh2, hits give low values 0.999 | locus YLR027C, strain aat2, hits give low values 0.995 | locus YLR039C, strain RIC1, hits give low values 0.928 | locus YLR058C, strain SHM2, hits give low values 0.969 | locus YLR102C, strain apc9, hits give low values 0.98 | locus YLR113W, strain HOG1, hits give low values 1.07 | locus YLR221C, strain rsa3, hits give low values 1 | locus YLR258W, strain gsy2, hits give low values 1.01 | locus YLR262C, strain YPT6 (second series), hits give low values 1.01 | locus YLR262C, strain YPT6, hits give low values 0.911 | locus YLR268W, strain sec22, hits give low values 1 | locus YLR320W, strain mms22, hits give low values 0.985 | locus YLR330W, strain CHS5, hits give low values 0.991 | locus YLR342W, strain FKS1 (second series), hits give low values 1.04 | locus YLR342W, strain FKS1, hits give low values 0.999 | locus YLR357W, strain rsc2, hits give low values 0.977 | locus YLR370C, strain arc18, hits give low values 1 | locus YLR371W, strain rom2, hits give low values 0.985 | locus YLR384C, strain iki3, hits give low values 0.981 | locus YLR418C, strain cdc73, hits give low values 0.95 | locus YML016C, strain PPZ1, hits give low values 0.992 | locus YML032C, strain rad52, hits give low values 0.974 | locus YML120C, strain ndi1, hits give low values 0.995 | locus YML124C, strain tub3, hits give low values 0.983 | locus YMR058W, strain fet3, hits give low values 1.01 | locus YMR078C, strain ctf18, hits give low values 0.984 | locus YMR125W, strain sto1, hits give low values 0.987 | locus YMR129W, hits give low values 0.987 | locus YMR205C, strain PFK2, hits give low values 0.996 | locus YMR223W, strain ubp8, hits give low values 0.956 | locus YMR231W, strain pep5, hits give low values 0.979 | locus YMR263W, strain SAP30, hits give low values 0.981 | locus YMR307W, strain GAS1, hits give low values 0.951 | locus YNL067W, strain RPL9B, hits give low values 0.97 | locus YNL071W, strain lat1, hits give low values 1 | locus YNL153C, strain GIM3, hits give low values 0.968 | locus YNL183C, strain NPR1, hits give low values 0.999 | locus YNL209W, strain ssb2, hits give low values 1 | locus YNL233W, strain BNI4, hits give low values 0.998 | locus YNL248C, strain rpa49, hits give low values 1 | locus YNL250W, strain rad50, hits give low values 0.988 | locus YNL271C, strain bni1, hits give low values 0.982 | locus YNL298W, strain CLA4, hits give low values 0.956 | locus YNL307C, strain MCK1, hits give low values 0.988 | locus YNL322C, strain KRE1 (second series), hits give low values 1 | locus YNR049C, strain mso1, hits give low values 1 | locus YNR052C, strain pop2, hits give low values 0.982 | locus YOL012C, strain htz1 1.7 | locus YOL147C, strain pex11, hits give low values 0.986 | locus YOR001W, strain rrp6, hits give low values 0.961 | locus YOR061W, strain CKA2, hits give low values 0.969 | locus YOR069W, strain VPS5, hits give low values 0.994 | locus YOR070C, strain gyp1, hits give low values 0.993 | locus YOR080W, strain dia2, hits give low values 0.977 | locus YOR083W, strain WHI5, hits give low values 1.01 | locus YOR106W, strain vam3, hits give low values 1.01 | locus YOR136W, strain idh2, hits give low values 0.989 | locus YOR144C, strain elg1, hits give low values 0.977 | locus YOR184W, strain ser1, hits give low values 0.959 | locus YOR231W, strain MKK1, hits give low values 1.09 | locus YOR265W, strain rbl2, hits give low values 1.01 | locus YOR270C, strain vph1, hits give low values 0.995 | locus YOR290C, strain snf2, hits give low values 1.04 | locus YOR316C, strain cot1, hits give low values 0.979 | locus YPL051W, strain arl3, hits give low values 0.994 | locus YPL078C, strain atp4, hits give low values 1.01 | locus YPL106C, strain sse1, hits give low values 0.994 | locus YPL240C, strain hsp82, hits give low values 0.99 | locus YPL241C, strain CIN2, hits give low values 0.988 | locus YPL256C, strain CLN2, hits give low values 1.08 | locus YPR119W, strain clb2, hits give low values 0.982 | locus YPR141C, strain kar3, hits give low values 0.978 | locus YPR163C, strain tif3, hits give low values 0.987 | locus YPR167C, strain met16, hits give low values 0.99 | strain wtn01, hits give low values 1.04
